This is an account of results in PubChem BioAssay (NCI).

Among the test systems are NCI-H23 lung; NCI-H226 lung; NCI-H322M lung; HOP-62 NSCLC; NCI-H460 lung; HOP-92 NSCLC; NCI-H522 lung; A549/ATCC NSCLC; 786-0 renal; COLO 205 colon.
Common to all, as to assay: NCI-60 one-dose screen, 48 h (100 = growth as untreated, 0 = no growth, -100 = all killed)
What all share (details): 10 µM unless noted

The panel holds about 83,000 compounds, 20% with a hit somewhere; the sample as a whole holds those more often.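 In brief: 96-well plates, 48 h treatment, single concentration, percent growth endpoint.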 A number with no mark means an inactive call. Calls of active or inactive are those of the source. How the source made its calls: active means growth percent below 10; inactive means the rest.

On to `O=C1c2c(c3c4cccnc4[nH]c3c3ccc4ccccc4c23)C(=O)N1CCN1CCCCC1`, for which the growth with NCI-H23 lung is 29.3%; with NCI-H226 lung, 64.6%; in the experiment on NCI-H322M lung, 69.6%; with HOP-62 NSCLC, 36.6%; in the experiment on NCI-H460 lung, 12.5%; with HOP-92 NSCLC, 70.4%. The growth in the experiment on NCI-H522 lung is 63%; in the experiment on A549/ATCC NSCLC it was 46.8%; with 786-0 renal, 52.6%; in the experiment with COLO 205 colon, 69.4%.
Turning to `CCCCCCCCNC(=O)c1ccc(Cn2c(CCCC)nc3c(N)nc4ccccc4c32)cc1`, the growth with NCI-H23 lung was 38.8%; in the experiment on NCI-H226 lung it was 87.7%; in the experiment with NCI-H322M lung, 85.3%; with HOP-62 NSCLC, 75.5%; with NCI-H460 lung, 3.61% (active); in the experiment on HOP-92 NSCLC, 26.2%. In addition, the growth in the experiment on NCI-H522 lung is -50.4% (active); with A549/ATCC NSCLC, 57.7%; with 786-0 renal, -78.3% (active); with COLO 205 colon, -8.18% (active).
In the case of `O=C(Nc1cc(F)cc2cccnc12)c1cnc(N2CCOCC2)cn1`, the growth with NCI-H23 lung is 59.2%; with NCI-H226 lung it was 80.7%; in the experiment with NCI-H322M lung, 92%; in the experiment on HOP-62 NSCLC, 87.3%; in the experiment with NCI-H460 lung, 98.9%; with HOP-92 NSCLC, 83.7%. Moreover, the growth in the experiment with NCI-H522 lung is 15.2%; in the experiment with A549/ATCC NSCLC it was 95.3%; in the experiment on 786-0 renal, 65.7%; in the experiment on COLO 205 colon, 18.1%.
On to `Cc1nn(-c2ccccc2)c2nc(CCl)[nH]c(=O)c12`, for which the growth in the experiment with NCI-H23 lung is 98.8%; with NCI-H226 lung it was 111%; in the experiment on NCI-H322M lung, 103%; with HOP-62 NSCLC, 98.3%; with NCI-H460 lung, 102%; with HOP-92 NSCLC, 117%. In addition, the growth with NCI-H522 lung is 89.8%; with A549/ATCC NSCLC, 97.7%; in the experiment on 786-0 renal, 4.55% (active); in the experiment with COLO 205 colon, 110%.
Take `O=C(O)CNS(=O)(=O)c1ccc(Oc2ccc(S(=O)(=O)NCC(=O)O)cc2)cc1`: the growth is 101% in the experiment with NCI-H23 lung; 107% in the experiment on NCI-H226 lung; 101% in the experiment with NCI-H322M lung; 91.9% in the experiment on HOP-62 NSCLC; 101% in the experiment with NCI-H460 lung; 103% with HOP-92 NSCLC. Moreover, the growth in the experiment with NCI-H522 lung was 94.7%; with A549/ATCC NSCLC, 101%; with 786-0 renal it was 100%; with COLO 205 colon, 109%.
For the molecule `O=C(/C=C/c1cn(-c2ccccc2)nc1-c1ccc(Cl)cc1)c1cc2ccccc2oc1=O`, the growth with NCI-H23 lung was 78.3%; in the experiment with NCI-H226 lung, 66.1%; with NCI-H322M lung, 77.7%; with HOP-62 NSCLC, 82.4%; in the experiment with NCI-H460 lung it was 54.6%; with HOP-92 NSCLC, 79.6%. Moreover, the growth with NCI-H522 lung is 71%; in the experiment with A549/ATCC NSCLC, 88.7%; in the experiment with 786-0 renal, 46%; with COLO 205 colon it was 84.9%.
For `O=c1oc2ccc(-c3ccc(F)cc3F)cc2c(=O)n1-c1ccc(F)c(F)c1`, the growth was 2.21% (active) in the experiment with NCI-H23 lung; 6.65% (active) in the experiment on NCI-H226 lung; 6.5% (active) with NCI-H322M lung; 17.6% in the experiment on HOP-62 NSCLC; 2.7% (active) in the experiment with NCI-H460 lung; -21.4% (active) in the experiment with HOP-92 NSCLC. Also, the growth with NCI-H522 lung was -2.51% (active); in the experiment on A549/ATCC NSCLC, 7.96% (active); in the experiment with 786-0 renal it was 10.2%; in the experiment with COLO 205 colon it was 83.2%.
On to `Brc1cccc(/C=N/Nc2nc(N/N=C/c3cccc(Br)c3)nc(N3CCOCC3)n2)c1`, for which the growth was 43.1% in the experiment with NCI-H23 lung; 43.3% with NCI-H226 lung; 52.8% in the experiment on NCI-H322M lung; 52.3% in the experiment on HOP-62 NSCLC; 41.2% in the experiment with NCI-H460 lung; 63.8% in the experiment with HOP-92 NSCLC. The growth in the experiment with NCI-H522 lung was 33.6%; in the experiment on A549/ATCC NSCLC, 42.6%; in the experiment on 786-0 renal, 24.5%; in the experiment on COLO 205 colon it was 23.8%.
`COc1ccc2c(C3=C(c4cn(C)c5ccccc45)C(=O)NC3=O)coc2c1`: the growth was 34.8% in the experiment on NCI-H23 lung; 20.3% in the experiment on NCI-H226 lung; 58.4% in the experiment with NCI-H322M lung; 45.3% with HOP-62 NSCLC; 9.16% (active) in the experiment with NCI-H460 lung; 25.3% with HOP-92 NSCLC. In addition, the growth in the experiment on NCI-H522 lung was -29.5% (active); with A549/ATCC NSCLC, 38.7%; with 786-0 renal it was 44.9%; in the experiment on COLO 205 colon, 1.81% (active).
With `CS(=O)c1nccc(-c2c(-c3ccc(F)c(OCCc4ccccc4)c3)nc3sccn23)n1` (stereo not given), the growth is 86.1% in the experiment on NCI-H23 lung; 102% in the experiment with NCI-H226 lung; 76.7% in the experiment on NCI-H322M lung; 98.2% with HOP-62 NSCLC; 57.3% with NCI-H460 lung; 77% in the experiment on HOP-92 NSCLC. For the same molecule, the growth is -79.1% (active) with NCI-H522 lung, 109% in the experiment on A549/ATCC NSCLC, 104% in the experiment with 786-0 renal and 80.7% with COLO 205 colon.
As to `NC(=O)c1c(NC(=O)c2cccc(OC(F)(F)F)c2)sc2c1CCC(=O)C2`, the growth was 25.8% in the experiment on NCI-H23 lung; 80.1% in the experiment on NCI-H226 lung; 110% in the experiment on NCI-H322M lung; 102% with HOP-62 NSCLC; 96.6% with NCI-H460 lung; 71.6% in the experiment on HOP-92 NSCLC. Also, the growth in the experiment with NCI-H522 lung is 20.6%; in the experiment with A549/ATCC NSCLC, 74.7%; in the experiment on 786-0 renal, 89.4%; with COLO 205 colon it was 85.7%.
In the case of `COCCOc1ccc(-c2csc(NC(=O)CN3CCN(CCO)CC3)n2)cc1NS(=O)(=O)c1cccc2c(N(C)C)cccc12`, the growth was 78% in the experiment on NCI-H23 lung; 70.9% with NCI-H226 lung; 68.4% in the experiment on NCI-H322M lung; 81% in the experiment with HOP-62 NSCLC; 98.2% in the experiment on NCI-H460 lung; 13.3% in the experiment with HOP-92 NSCLC. For the same molecule, the growth is 24.1% in the experiment on NCI-H522 lung, 92% in the experiment on A549/ATCC NSCLC, 37.1% with 786-0 renal and 69.8% in the experiment on COLO 205 colon.
For the molecule `Oc1ccc(CSc2nnc(-c3ccncc3)n2-c2ccccc2)c2cccnc12`, the growth was 22.4% in the experiment on NCI-H23 lung; 50.8% in the experiment on NCI-H226 lung; 34% with NCI-H322M lung; 17% in the experiment on HOP-62 NSCLC; 5.96% (active) in the experiment on NCI-H460 lung; -7.79% (active) with HOP-92 NSCLC. Also, the growth was 3.95% (active) with NCI-H522 lung, 25.5% in the experiment with A549/ATCC NSCLC, 29.1% in the experiment on 786-0 renal and 102% in the experiment on COLO 205 colon.
